Laboratory results from the supplement of paper PMC13380429.
A number with no mark means an inactive call.

System: Vero E6 infected with SARS-CoV-2
Assay: inhibition of SARS-CoV-2 cytopathic effect; higher = more antiviral protection, active = above 15
Details: 48 h

Question: For O=C(Nc1ccc(Cl)cc1)Nc1cccc(-c2cccc(N3CCCC3)n2)c1, which “inhibition of SARS-CoV-2 cytopathic effect” value (from here on “inhibition”) (1 nM) is on record?
Answer: 1%

Question: And the “inhibition” value (8.33 nM)?
Answer: 1.53%

Question: What about the “inhibition” value (100 nM) of the same compound?
Answer: -2.03%

Question: And the “inhibition” value (833.33 nM)?
Answer: -4.04%

Question: What about the “inhibition” value (10000 nM) of the same compound?
Answer: -6.24%

Question: With COc1cc(Nc2ncc3c(n2)-c2ccc(Cl)cc2C(c2c(F)cccc2OC)=NC3)ccc1C(=O)O [alisertib] as the compound, how does the “inhibition” value (1 nM) read?
Answer: -2.11%

Question: What about the “inhibition” value (8.33 nM) of the same compound?
Answer: 0.41%

Question: And the “inhibition” value (100 nM)?
Answer: -2.08%

Question: And the “inhibition” value (833.33 nM)?
Answer: 0.49%

Question: And the “inhibition” value (10000 nM)?
Answer: -5.87%

Question: Which results are given for C1CCN2C[C@@H]3C[C@@H](CN4CCCC[C@@H]34)[C@H]2C1 [sparteine-sulfate]?
Answer: inhibition of SARS-CoV-2 cytopathic effect (1 nM): 0.15%; inhibition of SARS-CoV-2 cytopathic effect (8.33 nM): 4.17%; inhibition of SARS-CoV-2 cytopathic effect (100 nM): 3.05%; inhibition of SARS-CoV-2 cytopathic effect (833.33 nM): 1.05%; inhibition of SARS-CoV-2 cytopathic effect (10000 nM): -2.55%

Question: Which “inhibition” value (1 nM) does the source give for O=S1(=O)CCN(CN2CCS(=O)(=O)NC2)CN1 [taurolidine] here?
Answer: 0.08%

Question: And the “inhibition” value (8.33 nM)?
Answer: 2.04%

Question: What about the “inhibition” value (100 nM) of the same compound?
Answer: -0.86%

Question: What about the “inhibition” value (833.33 nM) of the same compound?
Answer: -0.85%

Question: And the “inhibition” value (10000 nM)?
Answer: 0.19%

Question: What does the source list for CCC1=C[C@@H]2CN(C1)Cc1c([nH]c3ccccc13)[C@@](C(=O)OC)(c1cc3c(cc1OC)N(C)[C@H]1[C@@](O)(C(=O)OC)[C@H](OC(C)=O)[C@]4(CC)C=CCN5CC[C@]31[C@@H]54)C2 [vinorelbine]?
Answer: inhibition of SARS-CoV-2 cytopathic effect (1 nM): -1.63%; inhibition of SARS-CoV-2 cytopathic effect (8.33 nM): -1.57%; inhibition of SARS-CoV-2 cytopathic effect (100 nM): -1.35%; inhibition of SARS-CoV-2 cytopathic effect (833.33 nM): -2.48%; inhibition of SARS-CoV-2 cytopathic effect (10000 nM): -3.81%

Question: For N#Cc1cc(CN2CCC(Nc3ncnc4sc(Cl)cc34)CC2)ccc1F, which “inhibition” value (1 nM) is on record?
Answer: 6.81%

Question: And the “inhibition” value (8.33 nM)?
Answer: 8.07%

Question: What about the “inhibition” value (100 nM) of the same compound?
Answer: 7.98%

Question: What about the “inhibition” value (833.33 nM) of the same compound?
Answer: 1.59%

Question: What about the “inhibition” value (10000 nM) of the same compound?
Answer: 0.56%

Question: With Cc1c(C(=O)NN2CCOCC2)nn(-c2ccc(Cl)cc2Cl)c1-c1ccc(I)cc1 as the compound, how does the “inhibition” value (1 nM) read?
Answer: 0.53%

Question: What about the “inhibition” value (8.33 nM) of the same compound?
Answer: 1.48%

Question: What about the “inhibition” value (100 nM) of the same compound?
Answer: 1.24%

Question: What about the “inhibition” value (833.33 nM) of the same compound?
Answer: -2.07%

Question: What about the “inhibition” value (10000 nM) of the same compound?
Answer: 1.16%

Question: With N#Cc1ccc(NCCNCC(=O)N2CCC[C@H]2C#N)nc1 as the compound, how does the “inhibition” value (1 nM) read?
Answer: 0.59%

Question: What about the “inhibition” value (8.33 nM) of the same compound?
Answer: 2.4%

Question: And the “inhibition” value (100 nM)?
Answer: -0.06%

Question: And the “inhibition” value (833.33 nM)?
Answer: 3.35%

Question: What about the “inhibition” value (10000 nM) of the same compound?
Answer: 2.5%

Question: With COc1cc(Br)c(S(=O)(=O)Nc2ccc(Cl)c(O[C@@H]3CCN(C)C3)c2)cc1OC as the compound, how does the “inhibition” value (1 nM) read?
Answer: 1.45%

Question: And the “inhibition” value (8.33 nM)?
Answer: 1.7%

Question: And the “inhibition” value (100 nM)?
Answer: -0.06%

Question: What about the “inhibition” value (833.33 nM) of the same compound?
Answer: -0.33%

Question: What about the “inhibition” value (10000 nM) of the same compound?
Answer: -0.58%

Question: What does the source list for C[C@H]1CCC/C=C/[C@@H]2C[C@H](O)C[C@H]2[C@H](O)/C=C/C(=O)O1 [brefeldin-A]?
Answer: inhibition of SARS-CoV-2 cytopathic effect (1 nM): 0.16%; inhibition of SARS-CoV-2 cytopathic effect (8.33 nM): 2.51%; inhibition of SARS-CoV-2 cytopathic effect (100 nM): 47.2% (active); inhibition of SARS-CoV-2 cytopathic effect (833.33 nM): -3.55%; inhibition of SARS-CoV-2 cytopathic effect (10000 nM): -4.89%

Question: Which “inhibition” value (1 nM) does the source give for CN(C)CCN1C(=O)c2cccc3cc(NC(N)=O)cc(c23)C1=O [unbs-5162] here?
Answer: -0.12%

Question: What about the “inhibition” value (8.33 nM) of the same compound?
Answer: 4.76%

Question: And the “inhibition” value (100 nM)?
Answer: 2.53%

Question: And the “inhibition” value (833.33 nM)?
Answer: 0.4%

Question: What about the “inhibition” value (10000 nM) of the same compound?
Answer: -2.03%

Question: What does the source list for C/C=C/c1cc(OC)c(OC)cc1OC [alpha-asarone]?
Answer: inhibition of SARS-CoV-2 cytopathic effect (1 nM): 0.99%; inhibition of SARS-CoV-2 cytopathic effect (8.33 nM): 0.62%; inhibition of SARS-CoV-2 cytopathic effect (100 nM): -3.56%; inhibition of SARS-CoV-2 cytopathic effect (833.33 nM): -3.9%; inhibition of SARS-CoV-2 cytopathic effect (10000 nM): -0.33%

Question: How did the “inhibition” value (1 nM) turn out when COc1cc([C@@H]2c3cc4c(cc3[C@@H](O[C@@H]3O[C@@H]5CO[C@@H](c6cccs6)O[C@H]5[C@H](O)[C@H]3O)[C@H]3COC(=O)[C@H]23)OCO4)cc(OC)c1O [teniposide] was run?
Answer: 1.37%

Question: What about the “inhibition” value (8.33 nM) of the same compound?
Answer: 2.49%

Question: What about the “inhibition” value (100 nM) of the same compound?
Answer: 4.69%

Question: And the “inhibition” value (833.33 nM)?
Answer: 1.54%

Question: And the “inhibition” value (10000 nM)?
Answer: -7.08%

Question: How did the “inhibition” value (1 nM) turn out when CCc1ccc(CCOc2ccc(CC3SC(=O)NC3=O)cc2)nc1 (stereo not given) [pioglitazone] was run?
Answer: -1.62%

Question: What about the “inhibition” value (8.33 nM) of the same compound?
Answer: 1.34%

Question: What about the “inhibition” value (100 nM) of the same compound?
Answer: 1.49%

Question: And the “inhibition” value (833.33 nM)?
Answer: -8.11%

Question: What about the “inhibition” value (10000 nM) of the same compound?
Answer: 1.27%

Question: Which “inhibition” value (1 nM) does the source give for OC1=c2ccccc2=C(NC2CCCCC2)/C1=C\c1ccccc1 here?
Answer: 0.53%

Question: And the “inhibition” value (8.33 nM)?
Answer: 0.22%

Question: What about the “inhibition” value (100 nM) of the same compound?
Answer: 0.42%

Question: What about the “inhibition” value (833.33 nM) of the same compound?
Answer: 13.8%

Question: And the “inhibition” value (10000 nM)?
Answer: 45.5% (active)

Question: With O=C(CN1CCN(Cc2ccc3c(c2)OCO3)CC1)N1c2ccccc2Sc2ccccc21 [fenoverine] as the compound, how does the “inhibition” value (1 nM) read?
Answer: 0.16%

Question: And the “inhibition” value (8.33 nM)?
Answer: -2.81%

Question: And the “inhibition” value (100 nM)?
Answer: 4.98%

Question: And the “inhibition” value (833.33 nM)?
Answer: -0.47%

Question: And the “inhibition” value (10000 nM)?
Answer: -3.71%

Question: Which results are given for O=C(O)c1cc(-c2ccccc2)nc2ccccc12 [cinchophen]?
Answer: inhibition of SARS-CoV-2 cytopathic effect (1 nM): -0.85%; inhibition of SARS-CoV-2 cytopathic effect (8.33 nM): -0.04%; inhibition of SARS-CoV-2 cytopathic effect (100 nM): -2.56%; inhibition of SARS-CoV-2 cytopathic effect (833.33 nM): 0.2%; inhibition of SARS-CoV-2 cytopathic effect (10000 nM): 2.97%

Question: CCn1c(-c2nonc2N)nc2cncc(CNC3CCNCC3)c21 was tested. Which “inhibition” value (1 nM) did it give?
Answer: 0.63%

Question: And the “inhibition” value (8.33 nM)?
Answer: -1.43%

Question: What about the “inhibition” value (100 nM) of the same compound?
Answer: -0.75%

Question: And the “inhibition” value (833.33 nM)?
Answer: -2.49%

Question: And the “inhibition” value (10000 nM)?
Answer: -3.57%
